For orientation: inhibition means the change of the read-out against control, counted positive when it falls.

Consider 15 compounds from PubChem BioAssay.

For part of these data: Entries with a potency or affinity are not part of this list. The source made the active and inactive calls.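 How the source made its calls, unless noted: active means primary screen hit whose fluorescence ratio, in both repeats, exceeds the weak agonist control mean by 3 SD; inactive means the rest.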

For experiment [1], the system named is TRPC4 beta (transient receptor potential cation channel C4), mouse. Description: activators of mouse TRPC4 channel, confirmation, cell-based, Fluo4 calcium, HEK293 TRPC4beta/mu-opioid, duplicates, 10 µM (AID 2426;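 active means fluorescence ratio normalized to control raised more than 50% in primary screen plus both repeat runs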). Conditions: Fluo4 calcium fluorescence, at 10 µM; active compounds read high.
Experiment [2] concerns transient receptor potential cation channel C4 beta (TRPC4), mouse. Description: activators of mouse TRPC4 channel, confirmation, cell-based, second round, Fluo4, HEK293 TRPC4beta/mu-opioid, 1 µM (AID 2461;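 active means primary screen active and over 50% activation in each of two duplicate runs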). Conditions: Fluo4 calcium fluorescence, at 1 µM; active compounds read high.
In experiment [3] the test system is TRPC4 (transient receptor potential cation channel C4 beta), mouse. Description: positive allosteric modulators of mouse TRPC4, confirmation, cell-based, second round, Fluo-4, HEK293 TRPC4beta/mu-opioid, 1 µM (AID 2554). Conditions: DAMGO EC20, Fluo-4 calcium flux, at 1 µM; active compounds read high. A general note: A change in cytosolic calcium serves as a functional read-out for many receptors and channels.

Experiment [4] relates to TRPC4 beta (transient receptor potential cation channel C4), mouse. The experiment can be described thus: positive allosteric modulators of mouse TRPC4, confirmation, cell-based, Fluo-4, HEK293 TRPC4beta/mu-opioid (AID 2555;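 active means primary screen hit whose calcium fluorescence ratio, in both repeats, exceeds the weak agonist control mean by 3 SD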). Conditions: DAMGO EC20, Fluo-4 calcium flux, at 10 µM; active compounds read high.
Experiment [5] has as its target Short transient receptor potential channel 4 (Mus musculus) (UniProt Q9QUQ5). Description: inhibitors of mouse TRPC4 channel, confirmation, cell-based, Fluo4, HEK293 TRPC4beta/mu-opioid (AID 2636;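 active means calcium signal cut by more than 3 SD below the full-agonist control yet still positive, in both repeats and the earlier primary screen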). Conditions: DAMGO, Fluo4 calcium flux, at 10 µM; active compounds read high.
Experiment [6] has the same target. The experiment can be described thus: inhibitors of mouse TRPC4 channel, confirmation, cell-based, second round, Fluo4, HEK293 TRPC4beta/mu-opioid, 1 µM (AID 2637;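 active means calcium signal ratio cut to more than 3 SD under the fully stimulated control mean yet still positive, in both repeats and the primary screen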). Conditions: Fluo4 calcium flux, DAMGO, at 1 µM; active compounds read high.
The target is the same in experiment [7]. Description: mouse TRPC4 channel activators, dose response, cell-based, HEK293 TRPC4/mu-opioid, Fluo-4 calcium (AID 434937;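 active means primary screen activator hit with a dose response curve and TRPC4 channel activation at any tested dose; inactive means no activation, no dose response, or not a primary hit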).
The target is the same in experiment [8]. The experiment can be described thus: TRPC4 positive allosteric modulators, dose response, cell-based, HEK293 TRPC4/mu-opioid, Fluo-4 calcium, EC20 DAMGO (AID 434941;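 active means earlier screen potentiator hit that boosts the TRPC4 ion channel at some dose, with a dose response; inactive means no potentiation, no dose response, or not a prior hit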;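 further: calcium entry triggered by an EC20 dose of DAMGO at the co-expressed mu-opioid receptor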).
Experiment [9] shares this target. Description: mouse TRPC4 channel inhibitors, dose response, cell-based, HEK293 TRPC4/mu-opioid, Fluo-4 calcium (AID 434942;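 active means primary screen inhibitor hit that blocks the TRPC4 channel at some tested dose, yielding a dose curve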).
Experiment [10] deals with Short transient receptor potential channel 6 (Mus musculus) (UniProt Q61143). The experiment can be described thus: inhibition of mouse TRPC6 channel, confirmation, selectivity assay for TRPC4 inhibitor project, cell-based, HEK293, membrane potential dye, duplicate (AID 434948;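 active means active in primary screen and both duplicates, each dropping signal beyond three positive-control SD with fluorescence still positive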). Conditions: HEK293 TRPC6, membrane potential dye fluorescence, at 10 µM, stimulated with maximal-effect acetylcholine; active compounds read high.
Short transient receptor potential channel 6 (Mus musculus), sequence (Q61143 whole entry, looked up): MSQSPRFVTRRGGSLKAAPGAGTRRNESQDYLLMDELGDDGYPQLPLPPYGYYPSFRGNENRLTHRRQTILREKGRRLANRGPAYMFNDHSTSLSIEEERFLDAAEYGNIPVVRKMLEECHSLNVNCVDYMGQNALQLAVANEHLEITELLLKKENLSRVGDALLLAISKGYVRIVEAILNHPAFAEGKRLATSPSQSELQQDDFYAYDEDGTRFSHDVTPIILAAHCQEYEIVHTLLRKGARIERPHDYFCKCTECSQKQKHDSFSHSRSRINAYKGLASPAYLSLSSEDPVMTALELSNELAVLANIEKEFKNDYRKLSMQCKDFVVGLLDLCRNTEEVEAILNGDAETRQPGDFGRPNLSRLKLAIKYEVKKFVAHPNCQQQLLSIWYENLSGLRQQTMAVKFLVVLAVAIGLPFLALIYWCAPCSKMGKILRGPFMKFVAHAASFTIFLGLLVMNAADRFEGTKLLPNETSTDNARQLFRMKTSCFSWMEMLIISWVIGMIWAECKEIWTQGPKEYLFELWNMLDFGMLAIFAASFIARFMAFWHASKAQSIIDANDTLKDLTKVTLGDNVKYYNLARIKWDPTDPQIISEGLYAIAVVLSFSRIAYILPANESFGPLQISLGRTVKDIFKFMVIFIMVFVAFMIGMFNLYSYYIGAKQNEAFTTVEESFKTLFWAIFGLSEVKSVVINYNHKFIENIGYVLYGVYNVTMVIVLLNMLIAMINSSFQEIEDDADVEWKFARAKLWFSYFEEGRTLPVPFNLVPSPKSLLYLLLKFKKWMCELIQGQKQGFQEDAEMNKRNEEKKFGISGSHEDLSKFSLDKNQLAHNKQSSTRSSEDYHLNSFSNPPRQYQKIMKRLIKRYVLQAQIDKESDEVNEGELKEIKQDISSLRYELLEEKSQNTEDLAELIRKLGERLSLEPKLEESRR

For experiment [11] the target is unchanged. Description: activation of mouse TRPC6 channel, confirmation, selectivity assay for TRPC4 activator project, cell-based, HEK293, membrane potential dye, duplicate (AID 434950;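 active means membrane potential signal rise above negative control mean plus 3 SD in both duplicates, also active in the earlier TRPC4 screen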). Conditions: HEK293 TRPC6, membrane potential fluorescence, at 10 µM; active compounds read high.
Experiment [12] shares this target. Description: TRPC6 potentiation by TRPC4 potentiator hits, confirmation, selectivity assay for TRPC4 potentiator project, HEK293 cells, membrane potential dye, duplicate (AID 434952;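 active means compound raising the membrane signal above positive-control mean plus 3 SD in both repeats, and a primary screen hit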). Conditions: HEK293 TRPC6, membrane potential dye fluorescence, at 10 µM, maximal acetylcholine added after compound; active compounds read high.
The target in experiment [13] is Short transient receptor potential channel 4 (Mus musculus) (UniProt Q9QUQ5). Description: calcium flux activators in TRPC4/5HT1a cells, counter-screen for TRPC4 activator project, cell-based, second counter screen, HEK293 TRPC4/5HT1a, Fluo-4 (AID 434977;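 active means calcium signal rise above buffer-control mean plus 5 SD in both duplicates, and also a hit in the primary screen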;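 on activation: plate controls were assay buffer for no effect and maximal serotonin response for full effect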). Conditions: Fluo-4 calcium flux, at 10 µM; active compounds read high.
Short transient receptor potential channel 4 (Mus musculus), sequence (Q9QUQ5 whole entry, looked up): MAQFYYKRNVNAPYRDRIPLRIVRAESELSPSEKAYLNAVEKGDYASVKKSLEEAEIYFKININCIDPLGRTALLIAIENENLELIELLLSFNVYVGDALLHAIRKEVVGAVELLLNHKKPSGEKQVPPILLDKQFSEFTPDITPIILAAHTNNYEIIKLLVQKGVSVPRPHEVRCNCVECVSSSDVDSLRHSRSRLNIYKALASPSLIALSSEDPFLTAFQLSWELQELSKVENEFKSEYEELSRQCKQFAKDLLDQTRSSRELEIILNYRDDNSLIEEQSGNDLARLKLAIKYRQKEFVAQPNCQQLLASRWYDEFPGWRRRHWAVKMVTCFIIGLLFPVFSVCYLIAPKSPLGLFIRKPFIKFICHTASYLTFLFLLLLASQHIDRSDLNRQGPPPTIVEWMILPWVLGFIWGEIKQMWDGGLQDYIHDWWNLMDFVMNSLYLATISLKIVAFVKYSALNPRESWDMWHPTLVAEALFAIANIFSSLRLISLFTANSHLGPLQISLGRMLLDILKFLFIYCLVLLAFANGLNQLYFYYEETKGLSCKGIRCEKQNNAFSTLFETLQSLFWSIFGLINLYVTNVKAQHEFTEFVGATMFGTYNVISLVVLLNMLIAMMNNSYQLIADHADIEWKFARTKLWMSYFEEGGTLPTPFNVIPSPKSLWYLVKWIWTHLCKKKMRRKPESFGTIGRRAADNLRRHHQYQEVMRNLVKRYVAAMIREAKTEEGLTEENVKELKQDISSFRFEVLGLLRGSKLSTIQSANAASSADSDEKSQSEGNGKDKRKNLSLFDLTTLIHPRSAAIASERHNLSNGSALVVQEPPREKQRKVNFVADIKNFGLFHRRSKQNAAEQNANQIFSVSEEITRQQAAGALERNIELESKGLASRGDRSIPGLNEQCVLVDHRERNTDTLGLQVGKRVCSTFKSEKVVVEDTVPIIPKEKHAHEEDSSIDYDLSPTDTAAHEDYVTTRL
A short description of experiment [14]: calcium flux inhibitors in TRPC4/5HT1a cells, confirmation, counter-screen for TRPC4 inhibitor project, cell-based, second counter screen, HEK293 TRPC4/5HT1a, Fluo-4 (AID 434978;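 active means primary screen active whose calcium signal fell more than 3 SD beyond the full-serotonin control mean in both duplicate plates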;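 on outcome: serotonin given first at submaximal then at maximal dose after compound preincubation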). Conditions: Fluo-4 calcium flux, at 10 µM, serotonin added to trigger calcium flux; active compounds read high.
Experiment [15] concerns TRPC4 (mouse), co-expressed with 5HT1a in HEK293. Description: calcium flux potentiators in TRPC4/5HT1a cells, confirmation, counter-screen for TRPC4 potentiator project, cell-based, second counter screen, HEK293 TRPC4/5HT1a, Fluo-4 (AID 434979;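 active means signal rise over 3 SD above mean of control wells given weak agonist, in both repeats and first screen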). Conditions: Fluo-4 calcium flux, at 10 µM, serotonin added at its EC20 dose; active compounds read high.
Experiment [16] in a line: calcium flux activation in mu-opioid HEK293 cells, confirmation, counter-screen for TRPC4 activator project, cell-based, HEK293 mu-opioid receptor line (AID 449723;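 active means hit in primary screen, with calcium signal over 5 SD above buffer well mean in both duplicates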;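 further: counter screen cells carry the mu-opioid receptor alone and lack TRPC4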). Conditions: Fluo-4 calcium fluorescence, at 10 µM; active compounds read high.
Experiment [17] is described as follows: calcium flux enhancement in mu-opioid HEK293 cells, confirmation, counter-screen for TRPC4 allosteric potentiator project, cell-based, HEK293 mu-opioid receptor line (AID 449724;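 active means calcium signal rise more than 3 SD above the low-dose agonist control mean, in both duplicate plates and the primary screen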;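 further: HEK293 cells carrying mu-opioid receptor only with no TRPC4 channel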). Conditions: Fluo-4 calcium flux, at 10 µM, compound added before EC20 DAMGO stimulus; active compounds read high.

In the case of `Cc1ccc(-n2c(C)cc(C)c(C#N)c2=O)cc1Cl`, the result in experiment [1], in experiment [2], in experiment [3], in experiment [4], in [5] and in [6] was inactive. Further, the result in experiment [7], in experiment [8], in experiment [9], in [10], in [11] and in [12] was inactive. Besides, the outcome in experiment [14], in [15], in experiment [16] and in experiment [17] was inactive. Moreover, the activation in experiment [13] was 11.4% (active).

Take `Cc1cc(Nc2ccccc2O)c2ccccc2n1`: the result in experiment [1], in [2], in [3], in [4], in experiment [5] and in [6] was inactive. The result in [7], in experiment [8], in experiment [9], in experiment [10], in experiment [11] and in experiment [12] was inactive. The outcome in experiment [13], in [14], in [15], in experiment [16] and in [17] was inactive.

On to `CC(=O)c1ccc(OCC(O)CN2CCN(S(=O)(=O)c3c(C)cc(C)cc3C)CC2)cc1` (stereo not given), for which the outcome in experiment [1], in [2], in experiment [5], in experiment [6], in experiment [7] and in experiment [8] was inactive. For the same compound, the result in [9], in experiment [10], in experiment [11], in experiment [12], in experiment [13] and in experiment [14] was inactive. Further, the outcome in experiment [16] and in experiment [17] was inactive. The results for the potentiation in experiment [3], in experiment [4] and in [15] were 20% (active), 23% (active) and 27.2% (active), respectively.

For the compound `CN(C)CCCNc1ncnc2c1cnn2Cc1ccccc1Cl`, the result in experiment [1], in [2], in experiment [3], in [5], in experiment [6] and in experiment [7] was inactive. The outcome in experiment [8], in experiment [9], in experiment [10], in experiment [11], in experiment [12] and in [13] was inactive. Moreover, the result in [14], in experiment [16] and in [17] was inactive. Besides, the potentiation was 15% (active) in [4] and 19.8% (active) in experiment [15].

As to `CCn1c(NCc2ccco2)nc2ccccc21`, the result in experiment [1], in [2], in [3], in [5], in experiment [6] and in [7] was inactive. The result in [8], in [9], in [10], in experiment [11], in [12] and in experiment [13] was inactive. The outcome in [14], in experiment [16] and in experiment [17] was inactive. The potentiation is 8% (active) in experiment [4] and 12.3% (active) in [15].

On to `CC(C)CN(C(=O)COC(=O)CCC(=O)c1ccc(Cl)cc1)c1c(N)n(Cc2ccccc2)c(=O)[nH]c1=O`, for which the result in experiment [1], in experiment [2], in [3], in experiment [4], in experiment [5] and in experiment [6] was inactive. Also, the result in [7], in experiment [8], in experiment [9], in [10], in experiment [11] and in experiment [12] was inactive. Moreover, the result in experiment [13], in [14], in experiment [15], in [16] and in experiment [17] was inactive.

With `O=C(COC(=O)CSc1ccc([N+](=O)[O-])cc1)NCCCc1ccccc1`, the result in experiment [1], in [2], in experiment [3], in [4], in experiment [5] and in experiment [6] was inactive. Further, the result in experiment [7], in [8], in [9], in experiment [10], in experiment [11] and in experiment [12] was inactive. In addition, the outcome in experiment [13], in experiment [14], in experiment [15], in [16] and in experiment [17] was inactive.

Turning to `NCCc1nnc(SCc2ccccc2)o1`, the result in experiment [1], in experiment [2], in experiment [3], in experiment [4], in experiment [5] and in experiment [6] was inactive. Moreover, the outcome in [7], in experiment [8], in experiment [9], in experiment [10], in [11] and in [12] was inactive. In addition, the outcome in experiment [13], in [14], in experiment [15], in experiment [16] and in experiment [17] was inactive.

In the case of `O=C(Nc1cccc(C(F)(F)F)c1)c1cccc(NS(=O)(=O)c2ccc(O)c(C(=O)O)c2)c1`, the result in [1], in [2], in experiment [3], in experiment [4], in experiment [5] and in experiment [6] was inactive. Further, the result in experiment [7], in experiment [8], in experiment [9], in experiment [10], in experiment [11] and in experiment [12] was inactive. Further, the outcome in experiment [13], in [14], in experiment [15], in [16] and in experiment [17] was inactive.

On to `Cc1cccn2c(=O)c3cc(C(=O)N(C)C)n(C)c3nc12`, for which the outcome in experiment [1], in experiment [2], in [3], in experiment [5], in experiment [6] and in experiment [7] was inactive. The result in experiment [8], in [9], in experiment [10], in [11], in experiment [12] and in [13] was inactive. The result in experiment [14], in experiment [16] and in experiment [17] was inactive. Moreover, the potentiation in experiment [4] is 29% (active); in experiment [15] it was 37.3% (active).

With `Cc1cc(NC(=O)C(C)SCC(=O)N(Cc2ccccc2)c2ccccc2)no1` (stereo not given), the result in [1], in experiment [2], in experiment [3], in experiment [4], in experiment [6] and in [7] was inactive. The result in experiment [8], in experiment [9], in experiment [10], in experiment [11], in experiment [12] and in experiment [13] was inactive. Besides, the outcome in [15], in experiment [16] and in experiment [17] was inactive. In addition, the results for the inhibition in [5] and in [14] were 90% (active) and 25.3% (active), respectively.

With `Cc1ccc(-c2cc(C(=O)NCCCN3CCCC3)c3ccccc3n2)cc1C`, the outcome in experiment [1], in experiment [2], in experiment [3], in experiment [4], in [5] and in [6] was inactive. The outcome in [7], in experiment [8], in experiment [9], in [10], in [11] and in experiment [12] was inactive. The outcome in experiment [13], in [14], in experiment [16] and in experiment [17] was inactive. In experiment [15], the potentiation is 17.7% (active).

On to `CC(C)CCn1c(Sc2nc3ccccc3o2)nc2c1c(=O)[nH]c(=O)n2C`, for which the outcome in experiment [1], in experiment [2], in [3], in experiment [5], in experiment [6] and in [7] was inactive. In addition, the result in experiment [8], in experiment [9], in experiment [10], in experiment [11], in [12] and in [13] was inactive. Further, the result in experiment [14], in experiment [16] and in experiment [17] was inactive. In addition, the values for the potentiation in experiment [4] and in experiment [15] were 13% (active) and 45% (active), respectively.

`O=C(/C=C/c1ccc(Cl)cc1)N(Cc1ccccc1)C1CCS(=O)(=O)C1` (stereo not given): the outcome in experiment [1], in experiment [2], in [3], in [4], in [5] and in experiment [6] was inactive. For the same compound, the outcome in [7], in experiment [8], in [9], in [10], in [11] and in [12] was inactive. The outcome in [13], in experiment [14], in experiment [16] and in experiment [17] was inactive. In [15], the potentiation was 15.5% (active).

`Cc1ccc(CNC(=O)CSc2nc(=O)n3ccccc3n2)cc1`: the outcome in experiment [1], in [2], in [3], in [4], in [5] and in experiment [6] was inactive. For the same compound, the result in experiment [7], in [8], in experiment [9], in experiment [10], in experiment [11] and in experiment [12] was inactive. Moreover, the outcome in [13], in experiment [14], in [15], in experiment [16] and in experiment [17] was inactive.
